The record followed here is PubChem BioAssay (Tox21).

The nature of assay [1]: Nuclear factor erythroid 2-related factor 2/antioxidant responsive element (Nrf2/ARE) small molecule agonists: qHTS cell viability counter screen in human keratinocytes (AID 1919968; active means well fitted curve in the direction sought with a large enough effect in the repeat runs; an effect the other way counts as inactive or inconclusive; further: nearly all actives have a fitted effect of over 55% in size; further: potency means the concentration at half of the fitted maximal effect). The essentials:
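Viability counter-screen: KeratinoSens reporter cells, DMSO-delivered compounds, 23 h at 37 C, CellTiter-Fluor fluorescence.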
(In general: qHTS replaces the single test concentration by a dilution series.)

The nature of assay [2]: Nuclear factor erythroid 2-related factor 2/antioxidant responsive element (Nrf2/ARE) small molecule agonists: luciferase reporter gene qHTS assay in human keratinocytes (AID 1919969). Further: nearly all actives have a fitted effect of over 35% in size. Further: potency means the concentration at half of the fitted maximal effect.
The target of assay [3] is Gonadotropin-releasing hormone receptor (Homo sapiens) (UniProt P30968). The experiment in a line: Human gonadotropin-releasing hormone receptor (GnRHR) small molecule agonists, calcium flux assay in GnRHR-HEK293 cells (AID 1920063). Further: nearly all actives have a fitted effect of over 35% in size. The essentials:
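Tox21-format agonist screen using human GnRHR-expressing HEK293 cells and a fluorescent calcium dye; kinetic 3-min fluorescence reading after compound addition, 15-point concentration series run in triplicate.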
For orientation: A change in cytosolic calcium serves as a functional read-out for many receptors and channels.

In assay [4] the target is KiSS-1 receptor (Homo sapiens) (UniProt Q969F8). The assay can be described thus: Human kisspeptin (KISS1R) small molecule agonists, calcium flux assay in KISS1R-HEK293 cells (AID 1920064; active means well fitted curve in the direction sought with a large enough effect in the repeat runs; an effect the other way counts as inactive or inconclusive). The essentials:
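Intracellular calcium mobilization in KISS1R-HEK293 cells was recorded by fluorescence (Ex/Em 480/540) for 3 min following compound addition to cells pre-loaded 1 h with calcium dye.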

Assay [5] can be described thus: G protein-coupled receptor (GPCR) small molecule agonists, calcium flux assay: HEK293 wild type cell line counter screen (AID 1920065). The essentials: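 In this agonist-mode screen, ATP is the positive control and DMSO the vehicle. Cells grow 18 h before a 1 h dye incubation at 37 C; signal is taken at Ex/Em 480/540 over 3 min.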
The nature of assay [6]: p53 small molecule agonists, cell-based qHTS assay with human liver microsomes (AID 1963577).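 Further: p53 response element beta-lactamase reporter cells with liver microsomes plus NADPH.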 The essentials: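 p53RE-bla cells; 5 h settle, 37 C/5% CO2; cpd + HLM 0.5 mg/mL + NADPH 0.5 mg/mL (final); 16 h 37 C; LiveBLAzer 2 h RT dark; fluorescence readout.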
Assay [7] in a line: p53 small molecule agonists, cell-based qHTS assay with rat liver microsomes (AID 1963578). The essentials:
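Rat liver microsome activation: microsomes 0.5 mg/mL, NADPH 0.5 mg/mL final; p53RE-bla cells, 16 h 37 C; LiveBLAzer readout, 2 h RT dark.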

Assay [8] is described as follows: p53 small molecule agonists, cell-based qHTS assay: qHTS cell viability counter screen (AID 1963581). Further: nearly all actives have a fitted effect of over 45% in size. The essentials:
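Compounds are pinned onto HCT-116 p53RE-bla cells and left 16 h at 37 C. Following the reporter FRET read, ATP is quantified by CellTiter-Glo luminescence after 30 min at room temperature.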

Assay [9] is described as follows: p53 small molecule agonists, cell-based qHTS assay (AID 1963582; active means well fitted activation curve with a large enough effect in the signal ratio in the repeat runs, not every such curve was filed as active; the % refers to the signal ratio). The essentials:
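Agonist activity was scored from beta-lactamase FRET fluorescence in p53RE-bla cells treated 16 h at 37 C with compounds in DMSO, substrate incubation being 2 h at room temperature.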

The target in assay [10] is 5-hydroxytryptamine receptor 2A (Homo sapiens) (UniProt P28223). The assay can be described thus: 5-hydroxytryptamine receptor 2A (HTR2A) small molecule antagonists, cell-based qHTS assay (AID 1963586). Further: nearly all actives have a fitted effect of over 45% in size. The essentials:
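Antagonist-mode intracellular calcium assay: DOI (4 nM) added after 5 min compound pre-incubation at room temperature to dye-loaded HTR2A-CHO cells. Fluorescence followed for 3 min, sampled every second.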

Assay [11] shares this target. The experiment in a line: 5-hydroxytryptamine receptor 2A (HTR2A) small molecule agonists, cell-based qHTS assay (AID 1963587). Further: nearly all actives have a fitted effect of over 30% in size. The essentials:
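HTR2A-CHO cells, plated 18 h at 37 C/5% CO2, dye-loaded 1 h at 37 C; compounds in DMSO added by pin tool (agonist mode). Intracellular calcium flux read as kinetic fluorescence on FDSS over 2 min at 1 s intervals.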

The target in assay [12] is Muscarinic acetylcholine receptor M1 (Homo sapiens) (UniProt P11229). The assay can be described thus: Cholinergic receptor muscarinic 1 (CHRM1) small molecule antagonists, cell-based qHTS assay (AID 1963588). Further: nearly all actives have a fitted effect of over 40% in size. The essentials:
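CHRM1-CHO calcium-flux assay, antagonist mode. Cells were seeded 18 h, dye-loaded 1 h at 37 C and given compound for 5 min at RT, then acetylcholine was added at 50nM. FDSS fluorescence was read 3 min; 15 concentrations, three runs.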

For assay [13] the target is unchanged. The experiment in a line: Cholinergic receptor muscarinic 1 (CHRM1) small molecule agonists, cell-based qHTS assay (AID 1963589). Further: nearly all actives have a fitted effect of over 35% in size. The essentials:
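Stable CHRM1-CHO cells (human receptor) were incubated 18 h, dye-loaded for 1 h at 37 C and exposed to test compounds for agonist activity, with calcium-dependent fluorescence followed kinetically.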

In assay [14] the target is Beta-2 adrenergic receptor (Homo sapiens) (UniProt P07550). The experiment in a line: Adrenergic beta2 receptor (ADRB2) small molecule antagonists, cell-based qHTS assay (AID 1963592). Further: series mostly up to about 92 µM; nearly all actives have a fitted effect of over 50% in size. The essentials:
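Cells (CHO, stable ADRB2 overexpression) incubated 18-20hr at 37C; compounds added from DMSO; agonist mix (1nM isoproterenol, 100uM IBMX, 25uM Ro-20-1724) added; 0.5hr RT; d2-cAMP and anti-cAMP-cryptate added; 1hr RT; 665/615 nm read.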

The target is the same in assay [15]. The assay can be described thus: Adrenergic beta2 receptor (ADRB2) small molecule agonists, cell-based qHTS assay (AID 1963593).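 Further: CHO cells stably overexpressing human ADRB2.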 The essentials: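 CHO cells stably over-expressing ADRB2 were plated overnight at 37C, then dosed with compounds plus a stimulation mix containing 100uM IBMX and 25uM Ro-20-1724 for 0.5hr at room temperature. cAMP was measured by HTRF competition, 1hr.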

Assay [16] addresses D(2) dopamine receptor (Homo sapiens) (UniProt P14416). The assay can be described thus: Dopamine D2 receptor (DRD2) small molecule agonists, cell-based qHTS assay (AID 1963594). Further: nearly all actives have a fitted effect of over 35% in size. The essentials:
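HEK293 cells stably expressing DRD2 were cultured 24 h at 37 C, then given Ro20-1724 (0.1 mM final) and compounds for 10 min at room temperature. NKH477 (200nM) was then added for 30 min. cAMP was read by HTRF.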

Assay [17] shares this target. The assay can be described thus: Dopamine D2 receptor (DRD2) small molecule antagonists, cell-based qHTS assay (AID 1963595; active means well fitted inhibition curve with a large enough effect in the signal ratio in the repeat runs, with a control signal flat; the % refers to the signal ratio). The essentials: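 Antagonist mode in DRD2-HEK293 cells: after compound addition with 0.1 mM Ro20-1724, cells received quinpirole (12 nM) and NKH477 (200 nM) for 30 min at room temperature; HTRF cAMP read after 1 h detection.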
The nature of assay [18]: cAMP Responsive Elements (CRE) small molecule agonists, cell-based qHTS assay (AID 1963590). The essentials: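 FRET-based beta-lactamase readout (LiveBLAzer B/G, 2 h RT) quantified CRE activation in HEK 293T CRE-bla cells after 3 h treatment with DMSO-dissolved compounds.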
Assay [19] is described as follows: cAMP Responsive Elements (CRE) small molecule antagonists, cell-based qHTS assay (AID 1963591; active means well fitted inhibition curve with a large enough effect in the signal ratio in the repeat runs, not every such curve was filed as active; the % refers to the signal ratio). The essentials: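 qHTS in CRE-bla HEK 293T cells: compound in DMSO, then 0.25 uM NKH477 (final), 3 h at 37 °C/5% CO2; beta-lactamase FRET read-out after 2 h substrate incubation.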

Results filed as inconclusive are left out. Calls of active or inactive are those of the source. Unless noted, the call rests on the fitted dose curve.

Beta-2 adrenergic receptor (Homo sapiens), sequence (P07550 whole entry, looked up): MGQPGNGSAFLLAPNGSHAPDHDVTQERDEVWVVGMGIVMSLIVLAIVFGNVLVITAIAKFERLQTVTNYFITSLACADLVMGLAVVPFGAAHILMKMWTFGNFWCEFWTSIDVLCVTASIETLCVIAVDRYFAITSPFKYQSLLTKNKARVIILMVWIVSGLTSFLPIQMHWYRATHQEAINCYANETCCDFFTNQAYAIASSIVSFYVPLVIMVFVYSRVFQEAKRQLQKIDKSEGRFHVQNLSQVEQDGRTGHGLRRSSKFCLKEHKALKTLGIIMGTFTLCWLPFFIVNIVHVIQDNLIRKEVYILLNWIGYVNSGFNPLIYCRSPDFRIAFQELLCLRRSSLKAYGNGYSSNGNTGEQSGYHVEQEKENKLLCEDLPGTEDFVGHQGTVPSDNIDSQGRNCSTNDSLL
5-hydroxytryptamine receptor 2A (Homo sapiens), sequence (P28223 whole entry, looked up): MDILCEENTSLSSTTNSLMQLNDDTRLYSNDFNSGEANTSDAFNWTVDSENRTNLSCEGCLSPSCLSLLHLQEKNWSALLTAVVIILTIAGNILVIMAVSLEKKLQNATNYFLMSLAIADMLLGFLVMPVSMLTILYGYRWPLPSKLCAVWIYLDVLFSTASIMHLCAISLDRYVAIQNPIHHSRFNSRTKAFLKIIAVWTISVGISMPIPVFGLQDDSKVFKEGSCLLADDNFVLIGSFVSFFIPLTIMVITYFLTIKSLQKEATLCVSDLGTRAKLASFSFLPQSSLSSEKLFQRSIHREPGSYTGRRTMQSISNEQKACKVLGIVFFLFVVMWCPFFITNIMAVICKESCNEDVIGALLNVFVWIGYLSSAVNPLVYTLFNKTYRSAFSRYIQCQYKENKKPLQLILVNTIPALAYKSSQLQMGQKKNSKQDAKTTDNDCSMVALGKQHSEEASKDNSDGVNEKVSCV
Muscarinic acetylcholine receptor M1 (Homo sapiens), sequence (P11229 whole entry, looked up): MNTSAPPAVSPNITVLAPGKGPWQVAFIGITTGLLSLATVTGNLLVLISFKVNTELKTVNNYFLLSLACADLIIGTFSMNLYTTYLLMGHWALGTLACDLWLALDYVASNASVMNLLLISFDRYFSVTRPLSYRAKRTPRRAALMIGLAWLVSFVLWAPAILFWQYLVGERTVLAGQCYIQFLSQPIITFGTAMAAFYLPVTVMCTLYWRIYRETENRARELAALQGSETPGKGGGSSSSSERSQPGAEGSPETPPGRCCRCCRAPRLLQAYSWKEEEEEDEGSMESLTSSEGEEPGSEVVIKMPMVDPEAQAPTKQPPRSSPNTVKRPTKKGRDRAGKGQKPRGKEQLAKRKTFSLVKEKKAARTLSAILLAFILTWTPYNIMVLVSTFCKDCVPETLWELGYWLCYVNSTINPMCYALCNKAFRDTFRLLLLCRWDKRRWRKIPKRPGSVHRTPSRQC
KiSS-1 receptor (Homo sapiens), sequence (Q969F8 whole entry, looked up): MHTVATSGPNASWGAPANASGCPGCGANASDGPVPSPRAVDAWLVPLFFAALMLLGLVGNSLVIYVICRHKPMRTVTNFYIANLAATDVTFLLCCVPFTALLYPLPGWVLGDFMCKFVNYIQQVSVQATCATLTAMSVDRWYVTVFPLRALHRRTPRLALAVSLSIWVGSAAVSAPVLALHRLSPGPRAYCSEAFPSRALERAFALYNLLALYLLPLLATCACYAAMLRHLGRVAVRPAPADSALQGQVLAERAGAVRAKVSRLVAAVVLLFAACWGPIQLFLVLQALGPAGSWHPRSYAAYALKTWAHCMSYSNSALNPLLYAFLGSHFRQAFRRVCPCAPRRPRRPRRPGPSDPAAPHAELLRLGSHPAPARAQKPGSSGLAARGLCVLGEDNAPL
D(2) dopamine receptor (Homo sapiens), sequence (P14416 whole entry, looked up): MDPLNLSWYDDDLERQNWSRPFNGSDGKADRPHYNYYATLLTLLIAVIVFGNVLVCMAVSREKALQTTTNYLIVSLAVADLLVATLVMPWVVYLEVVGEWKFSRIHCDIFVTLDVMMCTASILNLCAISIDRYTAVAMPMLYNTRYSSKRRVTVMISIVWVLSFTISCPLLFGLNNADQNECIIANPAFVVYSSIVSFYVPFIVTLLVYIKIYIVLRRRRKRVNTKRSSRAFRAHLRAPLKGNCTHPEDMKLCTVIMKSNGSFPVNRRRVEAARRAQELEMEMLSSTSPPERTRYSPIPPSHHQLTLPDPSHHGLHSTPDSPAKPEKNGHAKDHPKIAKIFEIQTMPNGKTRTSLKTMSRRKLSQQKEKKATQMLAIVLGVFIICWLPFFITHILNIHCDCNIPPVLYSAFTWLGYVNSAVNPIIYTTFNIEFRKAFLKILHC
Gonadotropin-releasing hormone receptor (Homo sapiens), sequence (P30968 whole entry, looked up): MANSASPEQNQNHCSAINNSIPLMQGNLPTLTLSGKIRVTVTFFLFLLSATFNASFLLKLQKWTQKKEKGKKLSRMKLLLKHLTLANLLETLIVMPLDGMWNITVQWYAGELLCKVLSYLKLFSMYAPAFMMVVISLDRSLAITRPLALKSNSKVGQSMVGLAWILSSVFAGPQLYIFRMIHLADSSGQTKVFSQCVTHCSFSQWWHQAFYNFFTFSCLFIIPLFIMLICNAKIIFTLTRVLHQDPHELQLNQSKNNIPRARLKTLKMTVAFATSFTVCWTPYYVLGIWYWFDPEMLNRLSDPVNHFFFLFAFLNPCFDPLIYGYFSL

Consider `Cc1ccc(C(=O)c2cc(O)c(O)c([N+](=O)[O-])c2)cc1`, for which the Potency in assay [1] was 30.6 µM (active). Moreover, the Potency result in assay [2], in assay [3], in [4], in [5], in assay [6] and in assay [7] was “inactive” in each case. Further, the Potency result in [8], in [9], in assay [10], in assay [11], in assay [12] and in assay [13] was “inactive” in each case. The Potency result in [14], in assay [15], in assay [16] and in assay [17] was “inactive” in each case.
Take `O=C(O)c1cc(O)c(O)c(O)c1`: the Potency result in [1], in assay [2], in [3], in [4], in assay [5] and in [6] was “inactive” in each case. Also, the Potency result in [7], in [8], in assay [9], in assay [10], in assay [11] and in assay [13] was “inactive” each time. Moreover, the Potency entry in assay [18], in assay [19], in assay [14], in assay [15] and in assay [17] was “inactive” each time.
As to `N#CCc1cccc(C(F)(F)F)c1`, the Potency result in [1], in [3], in assay [4], in assay [5], in assay [6] and in assay [7] was “inactive” throughout. Moreover, the Potency result in assay [8], in assay [9], in assay [10], in assay [11], in assay [12] and in assay [13] was “inactive” throughout. In addition, the Potency entry in assay [18], in [14], in [15] and in assay [16] was “inactive” throughout. Further, in assay [2], the Potency was 68.6 µM (active).
On to `CC(C)CC(O)Cc1ccccc1` (centres undefined), for which the Potency result in [1], in assay [2], in [3], in [4], in assay [5] and in assay [6] was “inactive” throughout. Moreover, the Potency entry in [7], in assay [8], in assay [9], in assay [10], in assay [11] and in [18] was “inactive” in each case. Besides, the Potency result in assay [19], in assay [14], in assay [15] and in assay [17] was “inactive” throughout.
For `OCC1(CO)COCOC1`, the Potency result in [1], in [2], in assay [3], in [4], in [5] and in assay [6] was “inactive” throughout. The Potency entry in assay [7], in assay [8], in assay [9], in assay [10], in assay [11] and in assay [13] was “inactive” in each case. The Potency result in assay [18], in assay [14], in assay [15], in [16] and in assay [17] was “inactive” each time.
Consider `CC(=O)N(O)CCCCCNC(=O)CCC(=O)N(O)CCCCCNC(=O)CCC(=O)N(O)CCCCCN`, for which the Potency entry in assay [1], in assay [2], in [3], in [4], in [5] and in [6] was “inactive” each time. The Potency result in assay [7], in assay [8], in [9], in assay [10], in assay [11] and in assay [12] was “inactive” each time. In addition, the Potency result in assay [13], in [19], in assay [14], in [16] and in [17] was “inactive” each time.
With `Cc1cc(C)cc(OCC2CNC(=O)O2)c1` (centres undefined), the Potency result in [1], in [2], in [3], in [4], in assay [5] and in assay [6] was “inactive” in each case. The Potency entry in assay [7], in [8], in assay [10], in assay [11], in assay [12] and in assay [13] was “inactive” each time. Moreover, the Potency entry in assay [19], in [14] and in assay [15] was “inactive” each time.
Take `CCCCCCCCOC(=O)CCCCCCCCC(=O)OCCCCCCCC`: the Potency result in [1], in assay [2], in assay [3], in assay [4], in [5] and in [6] was “inactive” each time. The Potency result in assay [7], in assay [8], in [9], in assay [10], in assay [11] and in assay [12] was “inactive” in each case. Besides, the Potency entry in assay [18], in [19], in assay [14], in [15], in assay [16] and in assay [17] was “inactive” in each case.
